aSyn 5UTR act: Activators via SNCA 5'UTR binding, MLPCN | actives 7.1% (n = 300,000) | alpha-synuclein 5'UTR reporter, activators screen | activity score, % (tested at 7.5 µM), hits read low; in the data active = activity score below about -60%
* = called active by the depositor. Only a sample is shown.

SMILES | aSyn 5UTR act
O=C(CSCc1ccccc1)N=Nc1c(O)[nH]c2ccccc12 | -79*
CC(=O)c1cnc2nc(SCc3ccccc3C)nn2c1C | -75*
CCOC(=O)c1sc(=NC(=O)c2cccc(OC)c2)n(C)c1C | -183*
Clc1cc(Cl)c2nc(N3CCCCC3)sc2c1 | -152*
N/C(=N\OC(=O)c1ccccc1Cl)c1ccccn1 | 84
CCOC(=O)c1c(C)oc2c1c1c(c3ccccc32)OCN(Cc2ccccn2)C1 | -102*
O=C(Nc1ccc(C(F)(F)F)cn1)Nc1cccs1 | -76*
CCOc1ccc(NC(=O)n2ncc3c(C)cccc32)cc1 | -179*
Cc1ccc(C#N)c(SCc2nnc(-c3ccc(Cl)cc3)o2)n1 | 90
Cc1ccc(NC(=O)c2ccc3c(c2)OCCO3)cc1S(=O)(=O)Nc1cccc(Cl)c1 | -95*
CCOc1ccc(C(=O)Nc2nnc(SCC(=O)NCC3CCCO3)s2)cc1 (stereo not given) | 76
c1ccc(Sc2cccc3ccccc23)c(CNC2=NCCN2)c1 | 61
Cc1ccccc1OCc1nc(-c2ccc(NC(=O)c3cccs3)cc2)no1 | -277*
O=C(N/N=C/c1ccncc1)c1ccccn1 | -90*
N/C(=N\OC(=O)c1cccc(C(F)(F)F)c1)c1cnccn1 | -81*
O=c1c(C=NCc2ccccc2)c(NCc2ccccc2)nc2ccccn12 | -66*
Cc1ccsc1/C=N/Nc1ncc(Cl)cc1Cl | -71*
NCCCn1c(C(=O)c2cc(Cl)c(N)c(Cl)c2)c2ccc([N+](=O)[O-])cc2[n+]1[O-] | 100
CCC(C)C(=O)Nc1nc2ccc(OC)cc2s1 (stereo not given) | -167*
COc1cccc(C(=O)/C=C/Nc2ccc(NC(C)=O)cc2)c1 | -125*
CCOC(=O)CSc1nc2cc(OCC)ccc2cc1C#N | -209*
O=C(NCCCN1CCOCC1)c1cc(-c2ccccc2)on1 | -113*
Nc1nc(N)nc(COc2ccccc2)n1 | -106*
CC(=O)c1ccc2noc(-c3cccc(C)c3)c2c1 | -99*
CCCc1nc2oc3c(NCCCN(C)C)ncnc3c2c2c1CCCC2 | 108
SMILES | aSyn 5UTR act
CCOC(=O)c1ccc(NC(=O)c2cc3ccccc3o2)cc1 | -152*
S=C(N/N=C1\CCc2ccccc21)NC1CCCCC1 | -106*
C(=N\Nc1ncnc2nc[nH]c12)/c1cccs1 | -69*
COc1ccc(C2CC(c3cccs3)=NN2c2nc(-c3ccccc3)cs2)cc1OC (stereo not given) | -64*
CC1=C(C(=O)Nc2ccccn2)C(c2ccc(Br)cc2)NC(=S)N1 (stereo not given) | -106*
O=C(c1ccc(Br)cc1)c1cc([N+](=O)[O-])ccc1N1CCCCC1 | 92
Cc1cc(NC(=O)CSc2nc3c(C)cccc3cc2C#N)no1 | -209*
COc1cccc(NC(=S)NN=C2CCCCCC2)c1 | -146*
N/C(=N\OC(=O)c1ccc(F)cc1)c1cccc([N+](=O)[O-])c1 | -110*
O=C(Nc1ccc(C#Cc2ccccc2)cc1)C1CC1 | -113*
COc1ccc(Cc2nc(-c3ccccn3)no2)cc1 | -120*
COc1cc(C#CC#CCN2CCCCC2)ccc1O | -81*
CN(C)c1ccc(C(=S)NCc2ccco2)cc1 | -69*
Cc1nonc1OCCCNc1ccc([N+](=O)[O-])cc1Cl | -84*
Cc1ccsc1/C=N/Nc1ccc(C(=O)O)cc1 | 64
Cc1cc(C(=O)Nc2cnc3ccccc3c2)ccc1[N+](=O)[O-] | -132*
CCc1ccc(Nc2n[n+](-c3ccccc3)c(-c3ccc(OCc4ccccc4)cc3)s2)cc1 | -62*
NC(=O)COc1ccc2oc(-c3ccccc3)cc(=O)c2c1 | -166*
Cc1cccc2sc(NC(=O)c3ccc(OCC4CCCO4)cc3)nc12 (stereo not given) | -144*
Cc1ccccc1CSc1nnc(-c2cnccn2)n1C | -105*
COc1ccccc1-c1nnc(SCC(=O)N2CCOCC2)o1 | -85*
O=C(/C=C/c1cccc(Cl)c1)c1ccc([N+](=O)[O-])o1 | 91
Cn1c(SCc2ccccc2)nnc1-c1cnccn1 | -131*
Nc1ccccc1-c1nc2ccccc2[nH]c1=O | -141*
COC(=O)c1ccccc1N/C=C/C(=O)c1ccc(Br)cc1 | -132*
SMILES | aSyn 5UTR act
O=C(CSc1nc2ccccc2[nH]1)c1ccco1 | -127*
CC(C)c1nnc(NC(=O)c2cc3ccccc3o2)s1 | -135*
COc1ccc(N=Nc2ccc(N)nc2N)cc1 | -68*
CC(C)(C)C(=O)/C=C/c1ccc(Oc2ccccc2)cc1 | -155*
O=C(Nc1nc2ccccc2[nH]1)c1ccccc1[N+](=O)[O-] | -118*
C=CCN1C(=O)C(=O)N(Cc2nc3ccccc3s2)C1=O | -118*
Cc1ccsc1C(=O)NN=C1CCCCCC1 | -127*
C(=N\Nc1nc(-c2ccccc2)cs1)/c1cccnc1 | -339*
C=CCc1ccc(OCc2ccc(C(=O)Nc3ccc(NC(C)=O)cc3)o2)c(OC)c1 | -74*
CC1CCCC(C)N1C(=O)c1cc(-c2ccc(Cl)c(Cl)c2)on1 (stereo not given) | -173*
CCC(=O)Nc1cc2nn(-c3ccc(C)cc3)nc2cc1C | 80
c1ccc(C2CSc3ccccc3N2)cc1 (stereo not given) | -196*
Cc1cc(C(=O)NCCc2ccccc2)ccc1[N+](=O)[O-] | -116*
Cc1nnc(N/N=C/c2ccc(-c3ccccc3F)o2)n1N | -107*
NC(=O)c1oc2ccccc2c1NC(=O)c1nc2ccccc2s1 | -121*
CN1CCN(c2ccc(NC(=O)c3ccc([N+](=O)[O-])o3)cc2Cl)CC1 | 61
Cc1ccc(Nc2nc(C)c(CCC(C)C)c(=O)[nH]2)cc1 | -94*
O=C(NC(=O)c1ccccc1)Nc1ccccc1 | 72
CN(c1ccc(C(=O)Nc2ccc3c(c2)OCCO3)cc1)S(C)(=O)=O | -149*
COc1ccc(C2=NN3C(C2)c2ccccc2OC3c2cccs2)cc1 (stereo not given) | -190*
Cc1c2ccccc2nc2c(F)c(N(C)C)c(F)c(F)c12 | -78*
COc1ccc(-c2nc3n(c2C)CCC3)cc1 | -63*
Fc1ccc(/C=C/c2nnc(-c3cccs3)o2)cc1 | -129*
Oc1ccc(Cl)cc1C1=NNC(c2ccc(Cl)cc2)C1 (stereo not given) | -90*
Cc1cc(C(=O)Nc2sc(C)c(C)c2C#N)c(C)o1 | -65*
SMILES | aSyn 5UTR act
CC1=[N+](CC(=O)c2ccccc2)CCn2cccc21 | -110*
O=C(CSCc1c(F)cccc1F)Nc1ccccc1 | -116*
Cc1ccc(/C=N/Nc2nc3ccccc3[nH]2)s1 | -312*
COCC1CCCN(C(=O)c2cc(COc3cncc(Cl)c3)on2)C1 (stereo not given) | -137*
Cc1ccc(-c2nc3cccnc3s2)cc1NS(C)(=O)=O | -186*
COc1ccc(CCC(=O)Nc2nc3ccccc3[nH]2)cc1 | -127*
Cc1ccc(NC(=O)c2sc(N)nc2C)cc1 | -185*
CCOc1ccc2nc(NC(=O)NC3CCCCC3)sc2c1 | -72*
O=C(Cc1ccc(-c2ccccc2)cc1)Nc1ccccn1 | -118*
CC(C)(C)NC(=O)Nc1ccc(Br)cc1 | -138*
CCOc1cccc2sc(N(CCCN(C)C)C(=O)c3ccc(S(=O)(=O)N(CC)Cc4ccccc4)cc3)nc12 | 71
S=C(Nc1ccc2nccnc2c1)N1CCCC1 | -87*
Cc1ccc(-c2onc3ccc(C=O)cc23)cc1 | -139*
CCN1C(=S)SC(=O)C1=C1C=C(C)OC(C)=C1 | -97*
Clc1ccc(-c2ccc(SCc3ccccn3)nn2)cc1 | -141*
Cc1ccc(OCC(=O)NCc2ccccn2)c(Br)c1 | -104*

Screening data from PubChem.
